Laboratory results published in the supplement of paper PMC12339681.
Structures can show the parent of a compound that is named as a salt.

Tested on: PBMC-derived induced microglia-like cells (piMGLC)
Assay: synaptosome phagocytic index relative to DMSO control (fraction of DMSO); higher = more phagocytosis
Settings: concentration: 10 uM (2 uM for compounds listed in Table S2); pretreatment time: 24 h; assay time: 3 h

SMILES	synaptosome phagocytic index
Cc1ccc(Nc2nccc(N(C)c3ccc4c(C)n(C)nc4c3)n2)cc1S(N)(=O)=O [Pazopanib_(Hydrochloride)]	0.523
CN1CCN(C2=Nc3ccccc3Nc3ccccc32)CC1 [Deschloroclozapine]	0.876
COc1ncc(F)cc1CNc1ccc(Cc2c[nH]c3ncc(C)cc23)c(F)n1 [PLX5622_(hemifumarate)]	0.966
C[C@H]1COCCN1c1nc(-c2cnc(N)cc2C(F)F)nc(N2CCOCC2)n1	0.366
Cc1cc(=O)n(-c2ccccc2)n1C [Antipyrine]	0.601
O=C1NC(=O)C(c2ccccc2)(c2ccccc2)N1 [Phenytoin]	1.12
CC(C)CCN(CCC(C)C)C(=O)c1ccc2nc(-c3ccc(C#N)cc3)c(CCCN3CCCC3)n2c1	0.408
CCN1CCCC1CNC(=O)c1cc(S(N)(=O)=O)ccc1OC (configuration not stated) [Sulpiride]	0.571
Cc1ccc(N2CCN(Cc3nc4ccccc4[nH]3)CC2)cc1C	1.03
Cc1ccc(NC(=O)c2ccc(CN3CCN(C)CC3)cc2)cc1Nc1nccc(-c2cccnc2)n1 [Imatinib_(Mesylate)]	0.52
CC1OC2(CS1)CN1CCC2CC1 (configuration not stated) [Cevimeline_(hydrochloride_hemihydrate)]	0.63
Nc1nc2ccc(OC(F)(F)F)cc2s1 [Riluzole]	0.991
CC(=O)Nc1ccc(C(=O)Nc2cc(-c3cccs3)ccc2N)cc1	0.416
C[C@@H](C(=O)O)c1ccc(-c2ccccc2)c(F)c1 [Tarenflurbil]	1.11
CNCCC(Oc1ccc(C(F)(F)F)cc1)c1ccccc1 (configuration not stated) [Fluoxetine_(hydrochloride)]	0.69
COc1cc(/C=C/C(=O)NCCn2c(C)cc3ccccc32)cc(OC)c1OC	0.832
CC(C)NCC(O)COc1ccc(CC(N)=O)cc1 (configuration not stated) [Atenolol]	0.717
CC(C)c1ccc(NC(=O)c2c(-c3cc(F)ccc3F)ccnc2N2CC[C@H](F)C2)cn1 [Nav1.1_activator_1]	0.451
COc1ccc2c(c1)c(CC(=O)O)c(C)n2C(=O)c1ccc(Cl)cc1 [Indomethacin]	1.22
CC(C)Nc1cccnc1N1CCN(C(=O)c2cc3cc(NS(C)(=O)=O)ccc3[nH]2)CC1 [Delavirdine_(mesylate)]	0.749
NC(=O)c1cccc(-c2cccc(OC(=O)NC3CCCCC3)c2)c1	0.86
NC(=O)OCC(COC(N)=O)c1ccccc1 [Felbamate]	0.618
Nc1nc(=O)n([C@@H]2CS[C@H](CO)O2)cc1F [Emtricitabine]	0.777
O=C(NCc1ccc(F)cc1)N1CCN2C(=O)OC(c3ccccc3)(c3ccccc3)C2C1 (configuration not stated)	0.552

SMILES	synaptosome phagocytic index
C[C@]1(c2nc3c(C(N)=O)cccc3[nH]2)CCCN1 [Veliparib]	0.721
Cc1ccnc2c1NC(=O)c1cccnc1N2C1CC1 [Nevirapine]	0.84
C[C@]12C=CC(=O)C=C1CC[C@@H]1[C@@H]2C(=O)C[C@@]2(C)[C@H]1CC[C@]2(O)C(=O)CO [Prednisone]	0.718
Cn1c(OCC2CCC(C(F)(F)F)CC2)nn2c(C3CCOCC3)ncc2c1=O (configuration not stated)	0.831
N#Cc1cccc(C(=O)Nc2cc(-c3ccccc3)nn2-c2ccccc2)c1	0.299
COc1ncc(F)cc1CNc1ccc(Cc2c[nH]c3ncc(C)cc23)c(F)n1	0.951
CO[C@H]1C[C@@H]2CC[C@@H](C)[C@@](O)(O2)C(=O)C(=O)N2CCCC[C@H]2C(=O)O[C@H]([C@H](C)C[C@@H]2CC[C@@H](O)[C@H](OC)C2)CC(=O)[C@H](C)/C=C(\C)[C@@H](O)[C@@H](OC)C(=O)[C@H](C)C[C@H](C)/C=C/C=C/C=C/1C [Rapamycin]	0.285
CS(=O)(=O)OCCCCOS(C)(=O)=O [Busulfan]	0.829
Cc1cc(NS(=O)(=O)c2ccc(N)cc2)no1 [Sulfamethoxazole]	1.17
CN(C)C(=N)NC(=N)N [Metformin_(hydrochloride)]	0.668
OCCOCCN1CCN(C2=Nc3ccccc3Sc3ccccc32)CC1 [Quetiapine]	0.906
CN(CCOc1ccc(CC2SC(=O)NC2=O)cc1)c1ccccn1 (configuration not stated) [Rosiglitazone]	1.19
C[C@H]1[C@H](NC(=O)/C(=N\OC(C)(C)C(=O)O)c2csc(N)n2)C(=O)N1S(=O)(=O)O [Aztreonam]	0.528
O=C1Nc2ccc(Cl)cc2[C@@](C#CC2CC2)(C(F)(F)F)O1 [Efavirenz]	0.473
O=C(c1ccc(F)cc1)N1CCC[C@H](c2nc(-c3ccc(F)cc3)no2)C1	0.938
CCc1c2c(nc3ccc(OC(=O)N4CCC(N5CCCCC5)CC4)cc13)-c1cc3c(c(=O)n1C2)COC(=O)[C@]3(O)CC [Irinotecan]	0.692
CN(C)C(=O)c1cc2cnc(Nc3ccc(N4CCNCC4)cn3)nc2n1C1CCCC1 [Ribociclib_hydrochloride]	0.332
CCc1nn(CCCN2CCN(c3cccc(Cl)c3)CC2)c(=O)n1CCOc1ccccc1 [Nefazodone_(hydrochloride)]	1.37
Nc1nc2[nH]cc(CCc3ccc(C(=O)N[C@@H](CCC(=O)O)C(=O)O)cc3)c2c(=O)[nH]1 [Pemetrexed_(disodium_hemipenta_hydrate)]	1.03
C[N+]1([O-])CCN(C2=Nc3cc(Cl)ccc3Nc3ccccc32)CC1 [Clozapine_N-oxide_(dihydrochloride)]	0.606
C[C@H](N=C(NC#N)Nc1cccc2ncccc12)c1ccccc1	0.994
C=CC(=O)Nc1cc(Nc2nccc(-n3cc(CN(C)C)c(-c4ccccc4)n3)n2)c(OC)cc1N1CCOCC1 [Lazertinib]	0.0589
Cc1cc(NC(=O)Cc2ccc(F)c(Cl)c2)n(C2CCCCC2)n1	0.77
Fc1ccc(-c2c3cccc(C(F)(F)F)c3nn2Cc2ccc(F)cc2Cl)cc1	0.581

SMILES	synaptosome phagocytic index
Nc1cccc2c1CN(C1CCC(=O)NC1=O)C2=O (configuration not stated) [Lenalidomide]	1.11
CC(C)(O)CC(=O)NCCn1ccc2ncnc(Nc3ccc(Oc4cccc(C(F)(F)F)c4)c(Cl)c3)c21	1.04
COC1(c2sc3c(N4CCOCC4)nc(-c4cnc(N)nc4)nc3c2C)COC1	0.384
CN1CC[C@H](c2c(O)cc(O)c3c(=O)cc(-c4ccccc4Cl)oc23)[C@H](O)C1 [Flavopiridol_(Hydrochloride)]	0.995
CN(Cc1cnc2nc(N)nc(N)c2n1)c1ccc(C(=O)N[C@@H](CCC(=O)O)C(=O)O)cc1 [Methotrexate]	1.02
CC1=C(/C=C/C(C)=C/C=C/C(C)=C/C(=O)O)C(C)(C)CCC1 [Retinoic_acid]	0.339
Nc1cc(C(F)(F)F)c(-c2nc(N3CCOCC3)nc(N3CCOCC3)n2)cn1 [Bimiralisib]	0.518
Cc1cc(Oc2cncnc2)cc(C(=O)Nc2ccc(F)cn2)n1 [Auglurant]	1.03
COc1cc2ncnc(Nc3cccc(Cl)c3F)c2cc1OC(=O)N1CCN(C)C[C@H]1C [Zorifertinib]	0.285
O=C(CCCCCCC(=O)Nc1ccccc1)NO [Vorinostat]	0.0904
O=C(NC1CCCCC1)N(Cc1ccccc1)CC1CCNCC1	0.882
CCN(CC)Cc1ccc2cc(COC(=O)Nc3ccc(C(=O)NO)cc3)ccc2c1 [Givinostat_(hydrochloride_monohydrate)]	0.482
CN(C)c1ncc(/C=C/c2nc3ccc(OCCF)cc3o2)s1	0.356
CCOC(=O)C1=C(C)NC(C)=C(C(=O)OC)C1c1cccc(Cl)c1Cl (configuration not stated) [Felodipine]	1.04
COc1ccc(C2CNC(=O)C2)cc1OC1CCCC1 (configuration not stated) [Rolipram]	0.814
N[C@H]1CONC1=O [L-Cycloserine]	0.883
CN(C)C(=N)NC(=N)N [Metformin]	1.28
COc1cc2c(N3CCN(C(=O)Nc4ccc(OC(C)C)cc4)CC3)ncnc2cc1OCCCN1CCCCC1 [Tandutinib]	0.936
Cn1cc(-c2ccncc2)c(-c2ccc(OCc3ccc4ccccc4n3)cc2)n1 [Mardepodect]	0.723
CCc1c2c(nc3ccc(OC(=O)N4CCC(N5CCCCC5)CC4)cc13)-c1cc3c(c(=O)n1C2)COC(=O)[C@]3(O)CC [Irinotecan_(hydrochloride_trihydrate)]	0.682
Cn1cc2cc(C(F)(F)c3nnc4ccc(-c5cnn(C6CC6)c5)nn34)c(F)cc2n1 [Bozitinib]	0.851
CN1CCC(=C2c3ccccc3C=Cc3ccccc32)CC1 [Cyproheptadine_(hydrochloride)]	0.741
CCc1c(C)[nH]c2c1C(=O)C(CN1CCOCC1)CC2 (configuration not stated) [Molindone_(hydrochloride)]	0.64
COc1ccc2c(c1)c(CC(=O)O)c(C)n2C(=O)c1ccc(Cl)cc1 [Indomethacin_(sodium_hydrate)]	0.618
